Structures are written as SMILES. Values joined by “and” are separate entries in the source; they are usually repeats but may differ in a detail not shown here. Equal values may be shown once. Records with an inconclusive call do not appear. Where a call stands in place of a potency, no number is given. Where a structure was tested more than once in an assay, its records may differ in their call. Active and inactive are the calls of the source. Calls follow the shape of the dose curve; as a rule, active = well fitted cell-killing curve with a large enough effect in the repeat runs; inconclusive = weak or mixed curves, or effect the other way; inactive = no such curve, though single readings can be large or run the other way.
Potency is read from the fitted curve at half-maximal effect.

The nature of this experiment: qHTS assay to identify small molecule antagonists of the vitamin D receptor (VDR) signaling pathway - cell viability counter screen (AID 743225). Also: nearly all actives have a fitted effect of over 50% in size. As to conditions: VDR-bla HEK293T viability, CellTiter-Glo luminescence, 16 h; series mostly up to 61 µM. An excerpt:
U.S. Tox21 Program National Center for Advancing Translational Sciences [NCATS] NIH Chemical Genomics Center [NCGC] U.S. Environmental Protection Agency [EPA] National Institutes of Environmental Health Sciences [NIEHS] National Toxicology Program [NTP] U.S. Food and Drug Administration [FDA] Tox21 Assay Overview: The vitamin D receptor (VDR), a member of nuclear hormone receptor superfamily, plays a critical role in calcium homeostasis and bone metabolism. It is also involved in cell differentiation and growth, and thrombogenicity. To identify the compounds that inhibit VDR signaling, the VDR-UAS-bla HEK 293T cell line (Invitrogen, Carlsbad, CA, USA) containing a beta-lactamase reporter gene under the control of an upstream activator sequence (UAS) was used to screen the Tox21 10K compound library. The cytotoxicity of the Tox21 compound library against the VDR-bla cell line was tested in parallel by measuring the cell viability using CellTiter-Glo assay (Promega, Madison, WI) in the same wells.
Tox21 Assay Protocol Summary: VDR-bla cells were dispensed at 2,000 cells/5 uL of assay medium per well into black wall/clear-bottom 1536-well plates using a Multidrop Combi (Thermo Fisher Scientific, Waltham, MA) dispenser. After the assay plates were incubated at a 37C and 5% CO2 for 4 h, 23 nL of compounds dissolved in DMSO, positive controls or DMSO only was transferred to the assay plate by a Pintool station (Kalypsys, San Diego, CA), followed by addition of 1 uL of 1-alpha, 25-Dihydroxy Vitamin D3 (3 nM, final concentration in the wells) using a Bioraptr Flying Reagent Dispenser (FRD) workstation (Beckman Coulter, Indianapolis, IN). The plates were incubated at 37C and 5% CO2 for 16 h, and then 1 uL of LiveBLAzerTM B/G FRET substrate was added using a Bioraptr FRD. The plates were incubated at room temperature for 2 h and fluorescence intensity was measured by an Envision plate reader (PerkinElmer, Shelton, CT). For cell viability readout that measures cytotoxicity, 3 ul/well of CellTiter-Glo reagent was added into the assay plates using a Bioraptr FRD. After 30 min incubation at room temperature, the luminescence intensity in the plates was measured using a ViewLux plate reader (PerkinElmer).
In general terms: qHTS replaces the single test concentration by a dilution series.
Consider `Nc1ccccc1`, for which the Potency result was “inactive”.

Take `CC[n+]1ccccc1`: the Potency entry is “inactive”.

Consider `C[C@]12CCC(=O)C=C1CC[C@@H]1[C@@H]2CC[C@]2(C)C(=O)CC[C@@H]12`, for which the Potency entry was “inactive”.

As for `C[N+](C)(C)Cc1ccccc1`, the Potency result is “inactive”.

Regarding `O=c1[nH]c(=O)n(Cl)c(=O)n1Cl`, the Potency result was “inactive”.

As for `O=c1nc(O)n(Cl)c(=O)n1Cl`, the Potency result was “inactive”.

As for `Oc1cccc2cccnc12`, the Potency result is “inactive and 8.71 µM (active)”.

With `O=S(=O)(O)O`, the Potency result is “inactive”.

Consider `O=C(O)c1nc(Cl)ccc1Cl`, for which the Potency entry was “inactive”.

As to `CCn1cc[n+](C)c1C`, the Potency entry is “inactive”.

As to `CC[N+](CC)(CC)CC`, the Potency result is “inactive”.

Regarding `CCCCCCn1cc[n+](C)c1`, the Potency result is “inactive”.

Take `CCCCn1cc[n+](C)c1C`: the Potency result is “inactive”.

Regarding `O=C(O)C(Cl)(Cl)Cl`, the Potency entry is “inactive”.

`CCC[N+]1(C)CCCCC1`: the Potency entry was “inactive”.

With `O=[N+]([O-])O`, the Potency entry is “inactive”.

In the case of `O=C(O)CCl`, the Potency entry is “inactive”.

For `CC[N+]1(C)CCCC1`, the Potency result was “inactive”.

On to `O=C(O)c1ccccc1O`, for which the Potency entry was “inactive”.

`O=P1(N(CCCl)CCCl)NCCCO1` (stereo not given): the Potency entry is “inactive”.

As for `CC(=O)[O][Hg][c]1ccccc1`, the Potency was 1.37 µM (active) and 2.19 µM (active) and 2.39 µM (active).

On to `Oc1ccccc1-c1ccccc1`, for which the Potency result is “inactive”.

Turning to `CC(=O)O`, the Potency entry is “inactive”.

Consider `C=CCOC(Cn1ccnc1)c1ccc(Cl)cc1Cl` (stereo not given), for which the Potency result is “inactive”.

As for `Cc1cc(Cl)ccc1OCC(=O)O`, the Potency result was “inactive”.

For the compound `CNC`, the Potency result was “inactive”.

Consider `CCCC[N+]1(C)CCCCC1`, for which the Potency result was “inactive”.

Regarding `CCCCn1cc[n+](C)c1`, the Potency result was “inactive”.

As for `O=[N+]([O-])c1ccccc1O`, the Potency result is “inactive”.

`C1CCC(NC2CCCCC2)CC1`: the Potency result was “inactive”.

Turning to `O=C(O)C(Cl)Cl`, the Potency entry is “inactive”.

Turning to `CCCC[n+]1cccc(C)c1`, the Potency result was “inactive”.

In the case of `CCNc1nc(Cl)nc(NCC)n1`, the Potency entry was “inactive”.

As for `OCCOc1ccccc1`, the Potency entry was “inactive”.

Regarding `COc1ccc(N)cc1`, the Potency result is “inactive”.

Take `Cc1cc(-c2ccc(N)c(C)c2)ccc1N`: the Potency result is “inactive”.

As for `Nc1ccc(-c2ccc(N)cc2)cc1`, the Potency result was “inactive”.

As for `CCCC[n+]1ccccc1C`, the Potency result was “inactive”.

As for `CC(Cl)(Cl)C(=O)O`, the Potency result is “inactive”.

In the case of `Nc1ccc(-c2ccc(N)c(Cl)c2)cc1Cl`, the Potency entry was “inactive”.

Source of the values: PubChem BioAssay (Tox21).
